Source: PubChem
ELG1 DNA repair: qHTS screen for small molecules that inhibit ELG1-dependent DNA repair in human embryonic kidney (HEK293T) cells expressing luciferase-tagged ELG1. HEK293T ELG1-luciferase reporter, luminescence, 16 h; DNA damage induced by 5-fluorouridine. Potency, µM (titrated, usually from 46.1 µM), for inactives: at the top dose activity change, negative = inhibition, most hits filed as inhibitors. 2.3% of 330,000 active; further: on the % scale 0 is the no-effect control and ±100 the full control effect; nearly all actives have a fitted effect of over 55% in size
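Reporter activity after DNA damage by 5-fluorouridine is monitored. Compound-treated cells incubate 16 hr at 37 °C, then ONE-Glo is added for 30 min before luminescence reading.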
SMN2 splice up: qHTS Assay for Enhancers of SMN2 Splice Variant Expression; HEK293 SMN2-luciferase splicing reporter, luminescence, 30-36 h; Potency, µM (highest dose often 46.1 µM), for inactives: at the highest dose activity change, positive = activation, usual class: activators; 2.8% of 210,000 active; further: % of control where 0% means no effect; nearly all actives have a fitted effect of over 55% in size
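qHTS luciferase splicing reporter: luminescence rises when SMN2 exon 7 is included in transfected HEK293 cells. Compound exposure lasted 30-36 h at 37C, with 4.5 mM final sodium butyrate as control, followed by a ONE-Glo read.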
NPC1 promoter act: qHTS Assay for NPC1 Promoter Activators; 2.4% of 320,000 active; Potency, µM (series often up to 9.22 µM), for the others: top-dose activation, most hits filed as activators; Huh7 NPC1 promoter luciferase reporter, 24 h; further: % of control where 0% means no effect; nearly all actives have a fitted effect of over 60% in size
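Quantitative HTS used a cell-based reporter: Huh7 cells stably bearing the NPC1 promoter upstream of luciferase were treated with compounds for 24 h, and promoter activation was read as luminescence.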
Rab9 prom act: qHTS Assay for Rab9 Promoter Activators; Huh7 Rab9 promoter-luciferase reporter, luminescence, 24 h; Potency, µM (highest dose often 9.22 µM), without a hit: at the highest dose activation, negative = inhibition, hits mostly activators; 2.8% of 320,000 active; AID 485297, 2010; further: % of control where 0% means no effect; nearly all actives have a fitted effect of over 60% in size
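Stable Rab9-luc Huh7, 1500 cells/well, 2 h settle; cmpd in DMSO, 24 h, 37 °C/5% CO2; luciferase reagent 10 min RT; luminescence.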
ELG1 genotox: qHTS screen for small molecules that induce genotoxicity in human embryonic kidney (HEK293T) cells expressing luciferase-tagged ELG1; 1.3% of 330,000 active; HEK293T ELG1-luciferase reporter, luminescence, 16 h; AID 504466, 2011; Potency, µM (top dose mostly 46 µM), inactives show at the top dose activity change, positive = activation, hits mostly activators; further: % of control where 0% means no effect; nearly all actives have a fitted effect of over 60% in size
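Quantitative HTS format in 1536-well plates. HEK293T ELG1-luciferase reporter cells receive test compound and are incubated 16 hr at 37 °C, 5% CO2; ONE-Glo added, 30 min room temperature, then luminescence read.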
FLuc modulator: qHTS profiling assay for firefly luciferase inhibitor/activator using purifed enzyme and Km concentrations of substrates (counterscreen for miR-21 project). Luciferin 4-monooxygenase (Photinus pyralis), P08659. purified FLuc, Km substrates, luminescence inhibition. Potency, µM (highest dose often 57.5 µM), inactives show at the top dose activity change, negative = inhibition, most hits filed as inhibitors. 6.9% of 360,000 active. AID 588342, 2011;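 further: plate controls were vehicle for no effect and reference inhibitor for full effect; nearly all actives have a fitted effect of over 55% in size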
Target sequence (P08659 whole entry, looked up): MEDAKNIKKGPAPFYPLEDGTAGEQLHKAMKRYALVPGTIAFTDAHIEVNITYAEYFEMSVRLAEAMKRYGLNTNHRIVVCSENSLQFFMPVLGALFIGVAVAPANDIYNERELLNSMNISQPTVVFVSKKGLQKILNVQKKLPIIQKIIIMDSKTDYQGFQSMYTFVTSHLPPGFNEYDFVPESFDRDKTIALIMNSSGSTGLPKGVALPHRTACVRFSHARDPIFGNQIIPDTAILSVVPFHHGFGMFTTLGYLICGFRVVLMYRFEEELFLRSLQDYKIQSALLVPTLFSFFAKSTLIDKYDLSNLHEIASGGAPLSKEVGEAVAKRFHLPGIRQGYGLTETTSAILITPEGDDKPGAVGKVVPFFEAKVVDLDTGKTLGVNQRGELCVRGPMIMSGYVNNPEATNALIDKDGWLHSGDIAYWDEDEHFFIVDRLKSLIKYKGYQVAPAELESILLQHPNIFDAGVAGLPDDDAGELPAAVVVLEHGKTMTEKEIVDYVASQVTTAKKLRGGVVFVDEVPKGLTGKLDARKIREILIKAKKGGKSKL
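Purified P. pyralis luciferase (10nM final) with 10uM D-luciferin and 10uM ATP (Km levels) in 50mM Tris acetate pH 7.5, 10mM Mg acetate, 0.01% Tween-20, 0.05% BSA; qHTS 6-point titration, ~60 µM downward; luminescence read.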
Numbers without * were called inactive; ? = inconclusive; nt = not tested or not shown; [ ] = remark or other dose. Rows were chosen to be rich in hits. Some 9.2% of all compounds tested hit in one or more screens of this group. The call rests on the fitted dose curve; in most records, active means well fitted curve in the direction sought with a large enough effect; inconclusive means small, poorly fitted or top-dose-only effect, or another doubt; inactive means no such curve, though single readings can be large; an effect the other way counts as inactive or inconclusive. Potency means the concentration at half of the fitted maximal effect.

SMILES	ELG1 DNA repair	SMN2 splice up	NPC1 promoter act	Rab9 prom act	ELG1 genotox	FLuc modulator
COc1ccc(C2NC(=O)CS2)cc1OC (stereo not given)	7.2%	11.2%	-2.3%	0.3%	2.6%	-0.3%
COc1cc(/C=N/NC(=O)c2ccc3c(c2)OCCO3)c(Br)c(Br)c1O	?	nt	0.6%	-1.0%	9.4%	9.53µM*
Cc1ccc(S(=O)(=O)C(CNS(=O)(=O)c2ccc(F)c(C)c2)c2cccs2)cc1 (stereo not given)	nt	nt	nt	nt	nt	-16.0%
N/C(=N\OC(=O)c1ccc2ccccc2c1)c1ccc(Br)cc1	?	?	16.9%	16.2%	-0.7%	-18.9%
CCOc1cc(/C=C2/SC(=S)NC2=O)ccc1OC(=O)c1ccco1	?	-4.3%	3.5%	13.3%	0.1%	23.9µM*
COc1ccc(/C=C/C(=O)c2ccc(OC)cc2OC)c(OC)c1	?	nt	17.0%	8.9%	0.7%	19µM*
CC(C)(C)OC(=O)C[C@@H]1C/C=C\C[C@H](CC(=O)N(CCO)Cc2ccccc2)C(=O)N[C@H](Cc2ccccc2)COC1=O	?	nt	nt	nt	0.6%	nt
COc1ccccc1C(=O)NCC(=O)Nc1ccc2c(c1)CCC2	?	nt	?	26.5%	?	12µM*
Fc1ccc(N/N=C/c2ccc(N3CCOCC3)cc2)c(F)c1	?	11.2µM*	2.51µM*	2µM*	?	12µM*
CCCN1Cc2cccc(C(=O)Nc3ccc4c(c3)OCO4)c2C1=O	?	nt	-1.5%	0.5%	9.2%	?
O=C(/C=C/c1ccccc1)c1cc(Br)ccc(=O)c1O	?	-85.7%	-15.6%	-12.9%	-20.9%	1.8%
CCC1CN(C(=O)N2CCC(C(=O)NCc3cccc(F)c3)CC2)c2cc(C)ccc2O1 (stereo not given)	nt	nt	nt	nt	nt	-1.7%
COc1ccc2nc(-c3ccccn3)[nH]c2c1	?	nt	1.26µM*	2µM*	5.17µM*	6.75µM*
CC(=O)c1ccc(OCC(=O)Nc2ccc3nc(C)sc3c2)cc1	4.4%	4.6%	-8.6%	2.2%	0.4%	-12.1%
COc1ccc(/C=N/NC(=O)c2ccccc2OCc2ccccc2)c(OC)c1	?	-14.3%	-2.3%	1.2%	-12.4%	16.9µM*
O=C(Nc1cccnc1)c1cc(-c2ccccc2)on1	-1.0%	-0.3%	0.7%	-7.5%	1.6%	4.78µM*
O=C(OCc1ccc(F)cc1)c1cc(=O)c2ccccc2o1	1.4%	nt	-4.0%	1.0%	1.0%	15.1µM*
COc1ccc(C(=O)N(Cc2ccco2)Cc2ccco2)cc1	nt	-13.8%	nt	nt	nt	-1.8%
CC(=O)c1cccc(NC(=S)NC(=O)c2ccc(C)cc2)c1	?	11.2µM*	3.16µM*	1.41µM*	?	10.7µM*
Cc1ccc2nc(-c3ccc(NS(=O)(=O)c4c(C)n(C)c(=O)n(C)c4=O)cc3)sc2c1	?	nt	3.16µM*	2.82µM*	14.9%	1.9µM*
COc1ccc(NC(=O)CCC2COc3ccccc3O2)c(OC)c1 (stereo not given)	-1.6%	-12.7%	-1.8%	2.7%	2.1%	2.2%
Cc1ccc(C)c(NC(=O)C(NS(=O)(=O)c2ccc3c(c2)CCC(=O)N3)c2ccccc2)c1 (stereo not given)	nt	?	nt	nt	nt	5.7%
COc1ccccc1NC(=O)c1ccc(-c2nc(COc3ccc(C)cc3)c(C)o2)cc1	nt	nt	nt	nt	nt	-2.0%
COc1cc(NC(=O)CN(C)Cc2ccc(OC(F)F)cc2)c(C)cc1[N+](=O)[O-]	?	nt	-2.7%	0.2%	-6.6%	-0.5%
Cc1nn(-c2ccccc2)c(Cl)c1/C=N/Nc1ccc(Cl)c(C(=O)O)c1	?	0.447µM*	0.0891µM*	0.0794µM*	0.184µM*	0.601µM*
SMILES	ELG1 DNA repair	SMN2 splice up	NPC1 promoter act	Rab9 prom act	ELG1 genotox	FLuc modulator
CCCCCCc1nc2ccccc2c(=O)n1N	12.7%	-12.3%	-1.1%	12.5%	7.1%	-0.9%
c1ccc(-c2ccc(CN3CCSCC3)cc2)cc1	?	nt	10.8%	0.1%	4.8%	26.9µM*
Cc1cccc2nc(-c3ccco3)c(Nc3ccccc3)n12	?	-52.0%	-0.6%	-1.0%	-8.4%	?
COc1cc2c(cc1OC)C(COc1ccc(F)cc1)N(C(=O)c1ccc(S(=O)(=O)N3CCCC3)cc1)CC2 (stereo not given)	nt	nt	nt	nt	nt	0.8%
CSc1ccccc1OCc1cc(C(=O)N2CCCC2c2nonc2C)no1 (stereo not given)	?	nt	2µM*	2.24µM*	?	8.49µM*
CCCCc1ccc(NC(=O)Nc2cc(C)nn2C)cc1	4.11µM*	nt	-3.0%	-2.4%	9.0%	?
O=C(NCC(=O)N1CCC2(CC1)NCCc1[nH]cnc12)c1cccc(Cl)c1	20.6%	nt	-2.7%	0.3%	2.8%	3.8%
Cc1ccc(NC(=O)CSc2nccn2Cc2ccccc2)cc1C	?	nt	18.1%	?	3.2%	?
CN(C)S(=O)(=O)c1ccc(N2CCCC2)c(C(=O)NNC(=O)c2ccc(F)cc2)c1	-25.9%	nt	0.6%	2.1%	0.8%	-0.7%
Cc1csc(NC(=O)c2cc3ccccc3o2)n1	?	nt	?	1.41µM*	?	0.953µM*
COc1ccc(-n2ccn(CC(=O)Nc3ccccc3C(F)(F)F)c(=O)c2=O)cc1OC	nt	nt	nt	nt	nt	-6.3%
Cc1ccc(NC(=O)CN2CCc3cc4c(cc3C2C)OCCCO4)cc1 (stereo not given)	18.3µM*	nt	1.3%	2.6%	-3.2%	3.2%
O=C1/C(=C/c2cccnc2)CCc2c1[nH]c1ccccc21	14.7%	nt	27.3%	3.16µM*	-2.7%	9.53µM*
CCOC(=O)C(=CNc1ccc(C(F)(F)F)cc1Cl)C(=O)OCC	0.0%	nt	1.8%	2.9%	-1.2%	13.5µM*
CC(/C=C1\SC(=S)N(CC(=O)O)C1=O)=C\c1ccccc1	?	nt	?	20.9%	15.7%	16.9µM*
COc1ccc(CCN2C(=O)c3[nH]nc(-c4ccccc4O)c3C2c2ccc(O)c(OC)c2)cc1 (stereo not given)	nt	4.7%	nt	nt	nt	3.5%
C[C@@H](C(=O)NCc1ccc(C(F)(F)F)nc1)[C@H]1C[C@]1(C)[C@H](NC(=O)OCc1ccccc1)c1ccccc1	nt	-16.5%	nt	nt	nt	nt
COCCCNC(=O)Cn1c(=O)n(-c2ccccc2)c(=O)c2c1c1cc(OC)ccc1n2C	nt	nt	nt	nt	nt	-5.3%
CCc1ccccc1NC(=O)c1ccc(CN2C(=O)CCn3nc(C)cc32)cc1	nt	nt	nt	nt	nt	-1.8%
COc1cc(/C=C2\SC(c3ccc(C)cc3)=NC2=O)cc(OC)c1O	-4.4%	26.7%	-2.4%	-17.7%	2.7%	6.75µM*
